An excerpt weighted towards active compounds, which were near 1.9% of everything screened.
Ba/F3 V617F tox = reduce viability of Ba/F3 cells dependent on JAK2V617F. Ba/F3 EpoR-JAK2V617F viability, ATP luminescence. inhibition, % at 5.6 µM. actives 1.1% (n = 220,000). AID 1446;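 active means inhibition above the campaign mean plus 3 SD over all tested compounds, cut at about 24% in these data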;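 further: cytokine-independent growth of Ba/F3 cells driven by EpoR plus mutant JAK2; 0% = DMSO-treated cells and 100% = JAK inhibitor I control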
APP 5UTR inh = APP translation inhibition | SH-SY5Y APP 5'UTR-luciferase reporter, luminescence | inhibition, % at 2 µM | actives 0.82% (n = 190,000);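 active means inhibition above a set limit, derived from the sample mean plus 3 SD, cut at about 45% in these data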
IEC-6 tox = IEC-6 cytotoxicity, counter-screen for KLF5 inhibitors. luminescence viability. actives 0.78% (n = 290,000). inhibition, % at 5 µM; in the data active means inhibition above about 22%;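 further: 0% = plate median of test compound wells and 100% = cytotoxic reference compound wells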
BaF3 parental = parental Ba/F3 viability inhibition as JAK2V617F counter-screen; CellTiter-Glo ATP luminescence; actives 1.1% (n = 220,000); inhibition, % at 5.6 µM;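 active means inhibition above a per-campaign cutoff, the mean inhibition of all tested compounds plus 3 SD, cut at about 27% in these data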;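 further: 0% = DMSO wells and 100% = JAK Inhibitor I control wells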
KLF5 inh = suppresses KLF5 promoter-driven expression | inhibition, % at 5 µM | actives 0.23% (n = 290,000) | DLD-1 KLF5 promoter-luciferase reporter, luminescence;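 active means inhibition above a per-plate limit of that plate's mean compound inhibition plus 3 SD, cut at about 60% in these data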;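 further: 0% = DMSO wells and 100% = LY294002 at 200 µM; higher means less KLF5 promoter-driven luciferase light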
BaF3 parental 2 = counter-screen for JAK2V617F inhibitors: parental Ba/F3 viability inhibitors | shares compounds with Ba/F3 V617F tox | inhibition, % at 5.6 µM | actives 31% (n = 580) | CellTiter-Glo luminescence; cells kept alive by added IL-3;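 active means cell growth inhibition above the hit limit set in the earlier mutant JAK2 cell screen, cut at about 27% in these data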;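 further: plate controls were DMSO-treated cells for no effect and JAK Inhibitor I control wells for full effect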
JAK2V617F conf = Ba/F3 EpoR-JAK2V617F viability loss, confirmation; shares compounds with Ba/F3 V617F tox; CellTiter-Glo luminescence; inhibition, % at 5.6 µM; actives 66% (n = 580); AID 1521;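 active means mean inhibition above the hit cutoff derived in the earlier primary screen, cut at about 25% in these data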;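 further: 0% = DMSO-treated cells and 100% = JAK inhibitor I control wells; higher means lower luminescence from reduced cell ATP and viability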
* hit, by the source's call; . = not tested or not shown.

SMILES	Ba/F3 V617F tox	APP 5UTR inh	IEC-6 tox	BaF3 parental	KLF5 inh	BaF3 parental 2	JAK2V617F conf
O=c1[nH]c(N2CCc3ccccc3C2)nc2c1CCCC2	5	10	-1	3	0	.	.
O=C(CSc1nc2ncc(Cl)cc2[nH]1)c1ccc2c(c1)OCO2	88*	.	19	-3	-7	-5	-10
NS(=O)(=O)c1ccc(CCNCc2cccs2)cc1	4	4	9	9	-33	.	.
COc1ccc(N(C)S(=O)(=O)c2cccc(C(=O)Nc3ccc(-n4cnnn4)cc3)c2)cc1	40*	1	4	3	5	0	26*
Cc1ccc(OCCOC(=O)Cn2nc(C)c([N+](=O)[O-])c2C)cc1	26*	21	3	8	16	2	3
Cc1sc2ncnc(NCc3cccs3)c2c1C	34*	-11	12	21	-10	43*	64*
Cc1ccc2nc(C)cc(Nc3ccc([N+](=O)[O-])cc3)c2c1	38*	19	6	4	5	1	82*
COCCCn1c(SCc2nc3ccccc3c(=O)[nH]2)nc2ccccc2c1=O	2	8	6	4	-23	.	.
COc1ccc2[nH]c(=O)cc(C(=O)O)c2c1	-2	-17	5	2	-17	.	.
CN1/C(=C\C(=O)C[n+]2cccc(C(N)=O)c2)C(C)(C)c2ccccc21	-2	-12	-6	0	-4	.	.
Cc1nn(C)c(C)c1S(=O)(=O)N1CCC(C(=O)Nc2ccc3c(c2)OCCO3)CC1	-3	-41	-3	2	-37	.	.
O=C(CC1C(=O)NCCN1Cc1ccc(F)cc1Cl)NC1CCCCCCC1 (centres undefined)	.	.	0	.	-14	.	.
O=C(N/N=C/c1ccccc1)c1ccco1	-1	.	3	1	-109	.	.
O=S(=O)(CCSc1nc2ccccc2o1)c1nc2ccccc2s1	83*	13	0	26	13	29*	99*
CC(C)(C)c1cc(NC(=O)CCl)n(-c2ccccc2)n1	30*	.	-8	-9	2	-5	81*
Cc1cc(C)cc(N(CC(=O)N/N=C/c2ccncc2)S(=O)(=O)c2ccccc2)c1	-5	-5	-5	2	-23	.	.
Nc1nn(-c2ccccc2)c(N)c1N=Nc1ccccc1F	36*	-181	24*	24	-118	36*	69*
CCOc1ccc(C(=O)C(CN2CCOCC2)c2ccccc2)cc1 (centres undefined)	59*	67*	3	8	-11	19	98*
CCCCn1c(=N)n(CC(O)COc2ccc(C)cc2)c2ccccc21 (centres undefined)	65*	11	7	16	-2	5	48*
CCOc1ccc(NCCC#N)cc1	44*	-17	-4	4	-18	-4	-9
CCCNC(=O)c1cccc(Cn2cc(Br)c([N+](=O)[O-])n2)c1	6	-13	4	6	-6	.	.
CN(CC(O)COC(c1ccccc1)c1ccccc1)C1CCCCC1 (centres undefined)	5	-8	2	7	-8	.	.
C/C(=N\NC(=O)c1cc(C)nc2ccccc12)c1ccc([N+](=O)[O-])cc1	0	6	0	7	-29	.	.
O=C(O)c1ccccc1C(=O)c1ccc(-c2ccccc2)cc1	.	.	-3	.	-77	.	.
CCOC(=O)c1cnc2ccc(OCC)cc2c1NCc1ccccc1	24*	8	12	-5	-37	5	31*
SMILES	Ba/F3 V617F tox	APP 5UTR inh	IEC-6 tox	BaF3 parental	KLF5 inh	BaF3 parental 2	JAK2V617F conf
CCN(CC)CCCNC(=O)c1cc(-c2ccc(Cl)cc2)on1	24*	-12	-1	1	-4	0	-1
Cc1cc(C)nc(N2N=C(C(C)(C)C)CC2=O)n1	2	-6	-4	4	-6	.	.
Cc1c(C#N)sc2nc(-c3ccccc3)nc(N3CCCC3)c12	95*	10	7	-1	14	-5	-2
Cc1cccc(NC(=S)N/N=C/c2ccc([N+](=O)[O-])s2)c1	3	-3	-4	6	-79	.	.
Cc1ccccc1NC(=O)c1cccc(NC(=O)c2ccco2)c1	.	.	0	.	-7	.	.
Cc1cccc(NC2=C/C(=N/S(=O)(=O)c3cccs3)c3ccccc3C2=O)c1	3	-25	-3	3	-10	.	.
COc1ccc(S(=O)(=O)Nc2cc(C)cc(C)n2)c2ccccc12	-4	5	-4	-3	-11	.	.
COc1cccc(CNCCO)c1OCc1ccccc1	-2	6	2	3	-1	.	.
O=[N+]([O-])c1cc(Cl)ccc1Sc1cccc2cccnc12	-1	-19	-2	3	-28	.	.
O=C(CCc1nc(-c2ccccc2F)no1)NCCc1ccccc1Cl	-2	-9	2	2	-2	.	.
O=C(O)COc1ccccc1/C=C1\SC(=S)N(c2cccnc2)C1=O	82*	.	6	-1	-16	-4	12
COc1ccccc1NCCC(=O)O	0	.	-12	-3	-42	.	.
O=C(OCn1ncc(Cl)c(Cl)c1=O)c1ccc(F)cc1	32*	97*	14	2	-19	9	97*
CCc1nc(N=C(N)N)nc2ccccc12	28*	-13	3	17	-46	13	53*
CC(/C=C/C(=O)c1ccc(C)cc1)=C\c1ccccc1	0	-12	6	8	5	.	.
O=C(N/N=C/c1cc([N+](=O)[O-])ccc1O)c1cccc2cc[nH]c12	34*	.	11	3	46	6	28*
CC1=CC(C)(C)Nc2ccc(OC(=O)c3ccco3)cc21	43*	37	-4	0	-12	37*	83*
CCOc1ccc2nc(N(CCCN(C)C)C(=O)c3ccc4c(c3)CCCC4)sc2c1	.	.	-1	.	-31	.	.
O=C(/C(=N/N=C/c1ccc(O)c(O)c1)c1ccccc1)c1ccccc1	49*	4	-4	10	-24	9	99*
CN(C)C(=O)C1CC(=O)OC12CCCCC2 (centres undefined)	-5	.	-3	-7	-10	.	.
O=C1C=CC(=O)N1CCNc1ncc(C(F)(F)F)cc1Cl	48*	74*	17	-1	-3	-1	82*
[O-][N+]1=c2ccc(Nc3ccccc3)cc2=NC12CCCCC2	42*	33	10	8	-1	5	98*
CC(=O)n1cc(N(C(=O)CCl)c2ccc(Cl)cc2)c2ccccc21	98*	.	9	13	-24	104*	98*
CCn1c(SCC(=O)Nc2ccccc2-c2ccccc2)nnc1-c1ccoc1C	52*	1	-2	1	-13	-2	5
Cc1ccc(Cn2ccsc2=NC(=O)CCl)cc1	69*	-1	93*	4	-31	3	97*
